Inhibition data for 40 compounds are collected here from PubChem BioAssay.

Some of the results follow. Unmarked numbers belong to inactive results. Calls of active or inactive are those of the source.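 The calls were made as follows: active = mean inhibition above about 50% when retested at one dose (limit read from the data); inactive = the rest.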

As a reminder, the inhibition is the drop in the measured response relative to a control, in per cent.

The test can be described thus: Ultra-Glo luciferase signal interference – biochemical, single concentration, SENP8 reaction pre-completed, artefact control for SENP inhibitor project, confirmation (AID 488919).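 Also: plate controls were DMSO wells with completed reaction for no effect and substrate without enzyme for full effect.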 The note with it: Pre-incubated SENP8/Z-RLRGG-aminoluciferin, luciferase luminescence interference; at 12.5 µM; hits give high values.
Regarding `CCOc1ccc(N/C=C/C(=O)c2ccccc2)cc1`, the inhibition is 19.3%.
With `CCC(=O)Nc1ccc(C(=O)Nc2cccc(OC)c2)cc1`, the inhibition was 52.9% (active).
In the case of `O=C(Nc1ccccc1)Nc1ccccc1C(=O)NCc1ccco1`, the inhibition was 66.7% (active).
For `COc1ccc(CNC(=O)COc2ccccc2C(=O)c2cnn(-c3ccccc3)c2)cc1OC`, the inhibition is 65.5% (active).
With `O=C(Nc1cc2ccccc2oc1=O)C1CCCCC1`, the inhibition was 3.7%.
`CCSc1nnc(NC(=O)c2ccc(C)cc2)s1`: the inhibition is 2%.
The value for `Cc1ccc(F)c(NC(=O)CCc2ccccc2)c1` was 44.8%.
For `Cc1nonc1C(=O)N/N=C/c1ccc(O)cc1`, the inhibition is 66.2% (active).
On to `Brc1ccccc1C1Nc2cccc3cccc(c23)N1`, for which the inhibition is 3.4%.
In the case of `Cc1ccnc(NC(=O)c2ccoc2C)c1` it was 80.1% (active); in that of `COc1cccc(C(=O)Nc2nc3ccc(S(C)(=O)=O)cc3s2)c1`, 73.5% (active); in that of `COc1ccc2occ(C(=O)c3ccc(N=C(C)N(C)C)cc3)c2c1`, 51.3% (active).
The value for `CC(=NCc1ccco1)c1c(C(F)(F)F)[nH]n(-c2nc3ccccc3s2)c1=O` was 89.3% (active); that for `Cc1cc(NC(=O)Nc2ccccc2[N+](=O)[O-])no1` was 41.3%; that for `Cc1cccc(NC(=O)COc2ccc(Br)cc2C)n1` was 11.1%.
Take `Cc1ccc(S(=O)(=O)Nc2nc3ccccc3nc2N2CCc3ccccc3C2)cc1`: the inhibition was 4.3%.
As to `CC1=CC(=C(C#N)c2nc3ccccc3s2)C=C(C)N1c1ccc(F)cc1F`, the inhibition is -9.8%.
The value for `Brc1ccc2nc(N3CCCC3)sc2c1` was 38.6%; that for `CC(=O)Oc1ccc2c(c1)C(=O)c1ccccc1C2=O` was 25.6%; that for `CCOC(=O)c1cnc2[nH]c3ccccc3n2c1=O` was 65.2% (active).
As for `O=C(Nc1ccc(Cl)cc1)c1ccsn1`, the inhibition is 51.9% (active).
The value for `O=[N+]([O-])c1ccccc1N/N=C1\CCc2ccccc21` was -0.8%; that for `O=C(Nc1ccccc1)c1ccc(NC(=O)c2cccs2)cc1` was -1.7%; that for `O=[N+]([O-])c1ccc2nc(-c3ccccn3)[nH]c2c1` was 48.8%.
In the case of `O=C(NC(=O)c1ccccc1)Nc1ccccc1O` it was 23.8%; in that of `CCOC(=O)c1cccc(NC(=O)c2ccc(F)cc2F)c1`, 59.7% (active); in that of `COc1ccc(/C=C/c2noc(-c3ccccc3OC(C)=O)n2)cc1`, 22.7%.
In the case of `O=c1c2c(nc3cc(-c4cccc(Cl)c4)[nH]n13)CCCC2` it was -4.6%.
For the compound `COc1ccccc1NC(=O)c1ccc(N2CC3CC(C2)c2cccc(=O)n2C3)c(NC(=O)c2cccnc2)c1` (stereo not given), the inhibition is 3.7%.
With `O=C(O)/C=C/C(=O)NNc1ccc([N+](=O)[O-])cc1`, the inhibition is 79.3% (active).
Regarding `O=C(O)c1ccc2c3c(cccc13)C(=O)N(OS(=O)(=O)c1ccccc1)C2=O`, the inhibition was 53.8% (active).
The value for `O=C(c1cnn2ccccc12)N1CCc2ccccc21` was 61.4% (active).
Turning to `O=C(c1ccc(CSc2ccccc2)cc1)N1CCCCCC1`, the inhibition is 65.5% (active).
With `COc1ccc(C(CC(=O)c2ccccc2)S(=O)(=O)c2ccccc2)cc1` (stereo not given), the inhibition was 4.7%.
In the case of `COCn1c(COc2ccccc2)nc2ccccc21` it was 56% (active); in that of `c1ccc(-c2noc(-c3cccs3)n2)nc1`, 90.1% (active); in that of `CCOC(=O)/C(C#N)=C/c1ccc(N2CCCCC2)cc1`, 10.6%.
For `COCCN(CCOC)c1nc(N)c2c(N)nc3c(c2c1C#N)CC(=O)N3Cc1ccc(Cl)cc1`, the inhibition is -3.7%.
In the case of `Nc1ncc(-c2cc3ccccc3oc2=O)s1`, the inhibition was 91.7% (active).
As for `O=C(NCc1ccccn1)c1c(O)c2c([nH]c1=O)CCCC2`, the inhibition is -3.1%.
